Data: PubChem BioAssay
Calls of active or inactive are those of the source.

Assays:
[1] = E. coli DRC41 culture turbidity changes, primary screen, E. coli filamentation inducer project, strain DRC41, OD650, 48 h (AID 1152);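 also: E. coli MC1000 strain DRC41 lacking acrAB efflux pump and sulA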; conditions: E. coli DRC41 (acrAB sulA), higher = more signal, called active from +8 up or from −8 down
[2] = small-molecule binders of probe aLefty1, primary screen, biochemical, small-molecule microarray, 635/667 nm fluorescence (AID 1153); conditions: higher = more signal;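 also: score merges spot fluorescence with signal-to-noise ratio from the scanned slide images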
[3] = PSAC antagonists in infected red cells, primary screen, cell-based, P. falciparum Indochina, OD700, 1 h (AID 1154); conditions: P. falciparum Indochina infected RBC osmotic lysis, higher = more signal, called active from +8 up or from −8 down
[4] = PSAC antagonists in infected red cells, primary screen, cell-based, P. falciparum Indochina, OD700, 2 h (AID 1155);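 also: lysis reports solute entry through the parasite surface anion channel PSAC; channel blockers reduce lysis of infected cells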; conditions: P. falciparum Indochina infected erythrocytes, osmotic lysis OD700; higher = more signal, called active from +8 up or from −8 down
[5] = osmotic lysis modulators in infected erythrocytes, primary screen, PSAC antagonist project, cell-based, P. falciparum Indochina, OD700, 3 h (AID 1156); conditions: higher = more signal, called active from +8 up or from −8 down
[6] = PSAC antagonists in infected red cells, primary screen, cell-based, P. falciparum Indochina, OD700, 18 h (AID 1157); conditions: P. falciparum Indochina infected erythrocytes, osmotic lysis OD700, 18 h; higher = more signal, called active from +8 up or from −8 down
[7] = modulators of S6 phosphorylation in cells, primary screen, cell-based, A549, cytoblot, luminescence, serum-stimulated (AID 1158); conditions: A549 phospho-S6 cytoblot, 5 h, higher = more signal;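 also: serum-stimulated A549 lung adenocarcinoma cells; signal is phosphorylated S6 detected by cytoblot immunostaining with HRP secondary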
[8] = biological target: NADPH oxidase 2 (Homo sapiens) (UniProt P04839); assay: NOX2-dependent H2O2 signal modulators, primary screen, NOX inhibitor project, cell-based, HEK293-NOX2, PMA-stimulated, Amplex Red fluorescence (AID 1159); conditions: 45 min, higher = more signal, called active from +8 up or from −8 down; also: test concentration not given here
[9] = biological target: NADPH oxidase 4 (Homo sapiens) (UniProt Q9NPH5); assay: NOX4-dependent H2O2 signal modulators, primary screen, NOX inhibitor project, cell-based, HEK293-NOX4, tetracycline-induced, Amplex Red fluorescence (AID 1160); conditions: 45 min, higher = more signal, called active from +8 up or from −8 down
[10] = biological target: NADPH oxidase 5 (Homo sapiens) (UniProt Q96PH1); assay: NOX5-dependent H2O2 signal modulators, primary screen, NOX inhibitor project, cell-based, HEK293-NOX5, Amplex Red fluorescence (AID 1161); conditions: HEK293-NOX5, ionomycin, 45 min, higher = more signal
[11] = A549 cell viability effects, profiling panel, calcein-AM fluorescence, 48 h, basal (AID 1162); conditions: higher = more signal; also: test concentration not given here
[12] = adipocyte viability effects, profiling panel, cell-based, 3T3-L1 adipocytes, calcein-AM fluorescence, 48 h, basal (AID 1163); conditions: 3T3-L1 adipocytes viability, higher = more signal; also: test concentration not given here
[13] = HepG2 cell viability effects, profiling panel, calcein-AM fluorescence, 48 h, basal (AID 1164); conditions: higher = more signal; also: test concentration not given here
[14] = MM1S cell viability effects, profiling panel, calcein-AM fluorescence, 48 h, basal (AID 1165); conditions: higher = more signal;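 also: viability of MM1S multiple myeloma cells under basal unstimulated conditions; test concentration not given here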
[15] = basal RPMI8226 viability, no added stimulus, profiling panel, cell-based, calcein-AM fluorescence, 48 h, PK04 Diversity Set (AID 1166); conditions: RPMI8226 myeloma viability, higher = more signal;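 also: cells grown under basal conditions without added stimulus; test concentration not given here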
[16] = basal HepG2 mitochondrial membrane potential changes, profiling panel, cell-based, JC-1 fluorescence, 24 h, 100 nL compound (AID 1167); conditions: higher = more signal; also: test concentration not given here
[17] = basal 3T3-L1 adipocyte mitochondrial potential changes, profiling panel, cell-based, JC-1 fluorescence, 3T3-L1 adipocytes, 24 h, 100 nL compound (AID 1168); conditions: JC-1 mitochondrial fluorescence, higher = more signal, called active from +8 up or from −8 down; also: test concentration not given here
[18] = basal RPMI8226 mitochondrial membrane potential changes, profiling panel, cell-based, JC-1 fluorescence, 24 h, 100 nL compound (AID 1169); conditions: RPMI8226 myeloma, JC-1 mitochondrial potential fluorescence, higher = more signal; also: test concentration not given here
[19] = basal MM1S mitochondrial membrane potential changes, profiling panel, cell-based, JC-1 fluorescence, 24 h, 100 nL compound (AID 1170); conditions: higher = more signal; also: test concentration not given here
[20] = A549 lung cancer cell viability effects, profiling panel, resazurin fluorescence, 24 h, PK04 Diversity Set (AID 1171); conditions: higher = more signal, called active from +8 up or from −8 down; also: test concentration not given here

Sequence of NADPH oxidase 4 (Homo sapiens) (Q9NPH5 whole entry, looked up): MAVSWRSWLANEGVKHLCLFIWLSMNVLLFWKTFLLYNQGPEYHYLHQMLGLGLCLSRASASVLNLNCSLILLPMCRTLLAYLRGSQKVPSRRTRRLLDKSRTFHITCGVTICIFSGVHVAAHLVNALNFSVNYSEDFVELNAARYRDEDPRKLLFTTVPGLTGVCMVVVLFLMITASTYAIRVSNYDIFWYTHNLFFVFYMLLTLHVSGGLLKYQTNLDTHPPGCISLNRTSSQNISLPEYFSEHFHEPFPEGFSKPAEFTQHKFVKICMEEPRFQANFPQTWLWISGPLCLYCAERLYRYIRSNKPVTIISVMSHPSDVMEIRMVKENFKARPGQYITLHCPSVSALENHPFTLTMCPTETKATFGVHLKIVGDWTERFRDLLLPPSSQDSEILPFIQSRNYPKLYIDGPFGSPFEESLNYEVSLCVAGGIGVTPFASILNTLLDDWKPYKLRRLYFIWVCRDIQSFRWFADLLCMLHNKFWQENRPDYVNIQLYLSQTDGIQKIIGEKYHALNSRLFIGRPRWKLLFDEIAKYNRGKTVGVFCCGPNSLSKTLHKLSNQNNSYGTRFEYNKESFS
Sequence of NADPH oxidase 2 (Homo sapiens) (P04839 whole entry, looked up): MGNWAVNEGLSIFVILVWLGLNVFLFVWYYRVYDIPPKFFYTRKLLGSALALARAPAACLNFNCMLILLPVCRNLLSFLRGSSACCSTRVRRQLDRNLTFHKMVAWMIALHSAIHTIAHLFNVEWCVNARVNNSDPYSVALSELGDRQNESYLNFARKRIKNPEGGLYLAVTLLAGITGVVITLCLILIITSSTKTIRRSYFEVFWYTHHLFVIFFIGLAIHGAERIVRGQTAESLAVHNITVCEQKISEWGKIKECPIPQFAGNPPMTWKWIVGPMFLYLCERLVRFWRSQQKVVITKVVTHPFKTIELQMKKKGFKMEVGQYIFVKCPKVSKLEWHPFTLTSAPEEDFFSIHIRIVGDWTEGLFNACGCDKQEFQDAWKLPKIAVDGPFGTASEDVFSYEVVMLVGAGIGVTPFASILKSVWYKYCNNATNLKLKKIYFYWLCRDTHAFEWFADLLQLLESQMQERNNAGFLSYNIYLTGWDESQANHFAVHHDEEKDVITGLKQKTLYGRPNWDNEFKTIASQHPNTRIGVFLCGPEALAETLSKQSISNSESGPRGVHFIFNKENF
Sequence of NADPH oxidase 5 (Homo sapiens) (Q96PH1 whole entry, looked up): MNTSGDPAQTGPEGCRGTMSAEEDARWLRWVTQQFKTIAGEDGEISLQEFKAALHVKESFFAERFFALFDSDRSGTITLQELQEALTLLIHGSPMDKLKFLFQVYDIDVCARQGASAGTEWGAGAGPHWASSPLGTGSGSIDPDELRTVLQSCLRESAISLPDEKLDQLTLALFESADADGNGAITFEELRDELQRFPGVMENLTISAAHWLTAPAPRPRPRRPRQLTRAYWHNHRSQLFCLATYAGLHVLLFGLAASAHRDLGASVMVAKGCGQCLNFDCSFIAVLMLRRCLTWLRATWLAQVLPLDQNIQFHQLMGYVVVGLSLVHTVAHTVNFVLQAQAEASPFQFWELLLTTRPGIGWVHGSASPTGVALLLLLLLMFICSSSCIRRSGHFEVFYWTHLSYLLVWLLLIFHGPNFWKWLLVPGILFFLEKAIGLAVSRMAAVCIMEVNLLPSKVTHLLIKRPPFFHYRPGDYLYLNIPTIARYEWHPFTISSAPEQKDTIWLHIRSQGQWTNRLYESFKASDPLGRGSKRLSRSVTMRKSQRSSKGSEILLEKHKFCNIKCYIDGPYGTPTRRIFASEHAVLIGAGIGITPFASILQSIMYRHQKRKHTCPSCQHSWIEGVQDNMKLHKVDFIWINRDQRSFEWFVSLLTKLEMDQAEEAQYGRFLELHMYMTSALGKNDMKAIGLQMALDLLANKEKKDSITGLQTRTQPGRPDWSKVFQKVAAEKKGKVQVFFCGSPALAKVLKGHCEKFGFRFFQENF

Row | SMILES | z-score [1] | composite z-score [2] | z-score [3] | z-score [4] | z-score [5] | z-score [6] | z-score [7] | z-score [8] | z-score [9] | z-score [10] | z-score [11] | z-score [12] | z-score [13] | z-score [14] | z-score [15] | z-score [16] | z-score [17] | z-score [18] | z-score [19] | z-score [20]
1 | COC1(C)CN(Cc2ccccc2Br)[C@H](/C=C/c2ccccc2)[C@H](Cc2ccccc2)O1 (stereo not given in full) | 1.16 (inactive) | -0.31 | 0.787 (inactive) | 0.669 (inactive) | 0.911 (inactive) | -0.0143 (inactive) | 0.52 | -0.112 (inactive) | 0.76 (inactive) | -0.271 | 0.411 | 1.2 | 0.875 | -0.245 | -0.0348 | -0.545 | -0.35 (inactive) | -0.19 | -0.861 | 0.494 (inactive)
2 | CO[C@H]1O[C@H](CO)[C@@H](OC(=O)Nc2ccccc2-c2ccccc2)[C@H](OC(=O)Nc2ccc3c(c2)OCO3)[C@@H]1OC(=O)Nc1ccc2c(c1)OCO2 | -0.609 (inactive) | 0.658 | 15.3 (active) | 2.72 (inactive) | 1.22 (inactive) | 1.11 (inactive) | -0.0176 | 0.878 (inactive) | -0.722 (inactive) | -1.49 | 0.105 | -1.46 | -1.05 | -1.49 | -1.84 | -0.467 | 1.34 (inactive) | -0.363 | -0.263 | -1.77 (inactive)
3 | CCOC(=O)C[C@H]1[C@H](OC(=O)c2ccc(-c3ccccc3)cc2)[C@@H](NC(=O)C2CCCCC2)c2cc(OCCCO)ccc2N1C(=O)c1ccccc1 | -0.915 (inactive) | -0.263 | 0.479 (inactive) | 0.705 (inactive) | -0.138 (inactive) | 0.505 (inactive) | 1.09 | 0.169 (inactive) | -0.849 (inactive) | 1.49 | -0.28 | 0.557 | 0.137 | -0.412 | -0.203 | 0.383 | -0.983 (inactive) | 0.115 | -0.101 | -1.01 (inactive)
4 | CC(C)CN1C(=O)[C@@]2(Cc3ccccc31)c1ccccc1C(=O)N(Cc1ccccc1C(F)(F)F)[C@H]2c1ccc(CO)cc1 | 1.14 (inactive) | -0.345 | 0.21 (inactive) | -0.419 (inactive) | -0.495 (inactive) | -0.48 (inactive) | 2.04 | 0.0489 (inactive) | 0.771 (inactive) | 1.34 | 1.23 | 1.06 | 0.493 | 0.939 | 1.2 | 0.786 | -1.55 (inactive) | 0.01 | -0.534 | -0.236 (inactive)
5 | CON(C)C(=O)C=C1C[C@@H](c2cccc(Cl)c2)O[C@@H](c2cccc(Cl)c2)O1 | -0.511 (inactive) | -0.0035 | 9.13 (active) | 2.17 (inactive) | -1.24 (inactive) | 1.47 (inactive) | 0.178 | -0.0563 (inactive) | -0.986 (inactive) | 0.0304 | -1.5 | 0.559 | -2.18 | -2.44 | -4.18 | 3.67 | 0.748 (inactive) | -1.09 | -1.16 | 2.23 (inactive)
6 | NC(N)=NCc1cn(CCc2c[nH]c3ccccc23)nn1 | -0.75 (inactive) | -0.151 | 0.488 (inactive) | 0.078 (inactive) | 0.0119 (inactive) | 0.114 (inactive) | -0.583 | -0.00385 (inactive) | 0.0455 (inactive) | -3.95 | -0.609 | -0.596 | -0.173 | -0.613 | -0.286 | -1.09 | -1.04 (inactive) | -0.588 | -0.77 | -0.975 (inactive)
7 | CN(C)C(=O)[C@]1(CCC(=O)OC(C)(C)C)N=C(c2ccc(OCCCO)cc2)O[C@@H]1c1ccccc1 | 0.94 (inactive) | 0.217 | 22.5 (active) | 6.32 (inactive) | -0.0962 (inactive) | 0.84 (inactive) | -0.408 | 1.24 (inactive) | 0.419 (inactive) | -0.229 | 1.13 | -0.0645 | 0.41 | 0.387 | -0.014 | 0.101 | 0.756 (inactive) | -0.368 | 0.211 | 0.534 (inactive)
8 | CCCCC(=C=CC[C@@H](O)c1ccc(OCCO)cc1)C[C@@H](O)COCc1ccccc1 | 1.98 (inactive) | 0.596 | 16.5 (active) | 1.73 (inactive) | -0.0577 (inactive) | -0.237 (inactive) | 1.95 | -2.67 (inactive) | -0.61 (inactive) | -2.45 | 2.64 | 0.716 | 2.15 | -1.35 | -0.586 | 0.605 | -0.0104 (inactive) | 0.178 | -1.18 | 0.812 (inactive)
9 | C[C@]12C(=O)N(CCCCCCO)[C@@H]3C(=O)N(c4ccc(Cl)cc4)CC=CC31O[C@@H]1/C=C\CCCOC(=O)C12 (stereo not given in full) | 1.64 (inactive) | -0.25 | 2.61 (inactive) | -1.32 (inactive) | -0.397 (inactive) | -1.66 (inactive) | 0.654 | 1.12 (inactive) | 0.428 (inactive) | 2.22 | 0.41 | 1.23 | 2.06 | 1.61 | 0.0929 | 1.09 | -0.317 (inactive) | 0.655 | 0.411 | -0.0459 (inactive)
